# Experimental data published in the supplement of paper PMC8728848.
# Shown is part of a subset that was picked to be rich in the strongest signals.
# B1: Langerin (Homo sapiens), Q9UJ71 (protein)
# chain: STLNAQIPELKSDLEKASALNTKIRALQGSLENMSKLLKRQNDILQVVSQGWKYFKGNFYYFSLIPKTWYSAEQFCVSRNSHLTSVTSESEQEFLYKTAGGLIYWIGLTKAGMEGDWSWVDDTPFNKVQSARFWIPGEPNDAGNNEHCGNIKAPSLQAWNDAPCDITFLFICKRPYVPSEP
# Columns and labels:
# Test in all cases: glycan array binding signal (z-score within array); higher = stronger binding
# Conditions in all cases: glycan notation: IUPAC condensed, linker removed; mutation: N288D, K313I
# [1] = biological target: GlcNAc(b1-2)[GlcNAc(b1-4)]Man(a1-3)[GlcNAc(b1-4)][GlcNAc(b1-2)[GlcNAc(b1-6)]Man(a1-6)]Man(b1-4)GlcNAc(b1-4)[Fuc(a1-6)]GlcNAc
# In short: (§1)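 Glycan array data came from 3228 arrays in the Consortium for Functional Glycomics database, and only arrays with an available protein sequence were kept. Glycan names were put into IUPAC-condensed notation, and columns mapping to the same glycan were averaged. The binding signal is a within-array Z-score, averaged across arrays of one protein sequence run at different concentrations or buffers and across linkers. A negative Z-score can be read as non-binding.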
# [2] = biological target: GlcNAc(b1-2)[GlcNAc(b1-6)]Man(a1-6)[GlcNAc(b1-2)Man(a1-3)]Man(b1-4)GlcNAc(b1-4)GlcNAc
# In short: as §1
# [3] = biological target: GlcNAc(b1-2)[GlcNAc(b1-6)]Man(a1-6)[GlcNAc(b1-4)][GlcNAc(b1-2)Man(a1-3)]Man(b1-4)GlcNAc(b1-4)GlcNAc
# In short: as §1
# [4] = biological target: GlcNAc(b1-3)Gal(b1-4)GlcNAc
# In short: as §1
# [5] = biological target: GlcNAc(b1-3)Gal(b1-4)GlcNAc(b1-2)[GlcNAc(b1-3)Gal(b1-4)GlcNAc(b1-6)]Man(a1-6)[GlcNAc(b1-3)Gal(b1-4)GlcNAc(b1-2)Man(a1-3)]Man(b1-4)GlcNAc(b1-4)GlcNAc
# In short: as §1
# [6] = biological target: GlcNAc(b1-3)Gal(b1-4)GlcNAc(b1-3)Gal(b1-4)GlcNAc(b1-2)[GlcNAc(b1-3)Gal(b1-4)GlcNAc(b1-3)Gal(b1-4)GlcNAc(b1-6)]Man(a1-6)[GlcNAc(b1-3)Gal(b1-4)GlcNAc(b1-3)Gal(b1-4)GlcNAc(b1-2)Man(a1-3)]Man(b1-4)GlcNAc(b1-4)[Fuc(a1-6)]GlcNAc
# In short: as §1
# [7] = biological target: GlcNAc(b1-3)Gal(b1-4)GlcNAc(b1-3)Gal(b1-4)GlcNAc(b1-3)Gal(b1-4)GlcNAc(b1-2)[GlcNAc(b1-3)Gal(b1-4)GlcNAc(b1-3)Gal(b1-4)GlcNAc(b1-3)Gal(b1-4)GlcNAc(b1-6)]Man(a1-6)[GlcNAc(b1-3)Gal(b1-4)GlcNAc(b1-3)Gal(b1-4)GlcNAc(b1-3)Gal(b1-4)GlcNAc(b1-2)Man(a1-3)]Man(b1-4)GlcNAc(b1-4)[Fuc(a1-6)]GlcNAc
# In short: as §1
# [8] = biological target: GlcNAc(b1-3)Gal(b1-4)GlcNAc(b1-3)Gal(b1-4)GlcNAc(b1-3)Gal(b1-4)GlcNAc(b1-3)Gal(b1-4)GlcNAc(b1-2)Man(a1-3)[GlcNAc(b1-3)Gal(b1-4)GlcNAc(b1-3)Gal(b1-4)GlcNAc(b1-3)Gal(b1-4)GlcNAc(b1-3)Gal(b1-4)GlcNAc(b1-2)Man(a1-6)]Man(b1-4)GlcNAc(b1-4)[Fuc(a1-6)]GlcNAc
# In short: as §1
# [9] = biological target: GlcNAc(b1-3)Gal(b1-4)GlcNAc(b1-6)[GlcNAc(b1-3)]Gal(b1-4)GlcNAc
# In short: as §1
# [10] = biological target: GlcNAc(b1-3)GalNAc
# In short: as §1
# [11] = biological target: GlcNAc(b1-3)[GlcNAc(b1-6)]Gal(b1-4)GlcNAc
# In short: as §1
# [12] = biological target: Kdn(a2-3)Gal(b1-3)GlcNAc
# In short: as §1
# [13] = biological target: Neu5Ac(a2-3)Gal(b1-3)GlcNAc(b1-6)GalNAc
# In short: as §1
# [14] = biological target: Neu5Ac(a2-3)Gal(b1-3)[Fuc(a1-4)]GlcNAc(b1-3)Gal(b1-3)[Fuc(a1-4)]GlcNAc
# In short: as §1
# [15] = biological target: Neu5Ac(a2-3)Gal(b1-3)[Neu5Ac(a2-6)]GlcNAc(b1-3)[Fuc(a1-3)[Gal(b1-4)]GlcNAc(b1-6)]Gal(b1-4)Glc
# In short: as §1
# [16] = biological target: Neu5Ac(a2-3)Gal(b1-4)GlcNAc(b1-6)GalNAc
# In short: as §1
# [17] = biological target: Neu5Ac(a2-3)Gal(b1-4)GlcNAc6S
# In short: as §1
# [18] = biological target: Neu5Ac(a2-3)Gal(b1-4)[Fuc(a1-3)]GlcNAc(b1-2)Man
# In short: as §1
# [19] = biological target: Neu5Ac(a2-3)Gal(b1-4)[Fuc(a1-3)]GlcNAc(b1-3)Gal
# In short: as §1
# [20] = biological target: Neu5Ac(a2-3)Gal(b1-4)[Fuc(a1-3)]GlcNAc(b1-3)GalNAc
# In short: as §1
# [21] = biological target: Neu5Ac(a2-6)Gal(b1-4)GlcNAc(b1-2)Man(a1-6)[GlcNAc(b1-2)Man(a1-3)]Man(b1-4)GlcNAc(b1-4)GlcNAc
# In short: as §1
# [22] = biological target: Neu5Ac(a2-6)Gal(b1-4)GlcNAc(b1-2)Man(a1-6)[Man(a1-3)]Man(b1-4)GlcNAc(b1-4)GlcNAc
# In short: as §1
# [23] = biological target: Neu5Ac(a2-6)Gal(b1-4)GlcNAc(b1-3)Gal(b1-4)GlcNAc(b1-6)[Gal(b1-3)]GalNAc
# In short: as §1
# [24] = biological target: Neu5Ac(a2-6)Gal(b1-4)GlcNAc(b1-6)GalNAc
# In short: as §1
# [25] = biological target: Neu5Ac(a2-8)Neu5Ac(a2-8)Neu5Ac(a2-8)Neu5Ac(a2-3)[GalNAc(b1-4)]Gal(b1-4)Glc
# In short: as §1
# [26] = biological target: Neu5Ac(b2-6)GalNAc
# In short: as §1
# [27] = biological target: Neu5Ac9Ac(a2-3)Gal(b1-4)GlcNAc
# In short: as §1
binder,measurement,setting,value
B1,glycan array binding signal (z-score),[1],1.91
same,glycan array binding signal (z-score),[2],-0.239
same,glycan array binding signal (z-score),[3],0.046
same,glycan array binding signal (z-score),[4],1.72
same,glycan array binding signal (z-score),[5],2.14
same,glycan array binding signal (z-score),[6],16.7
same,glycan array binding signal (z-score),[7],0.284
same,glycan array binding signal (z-score),[8],2.34
same,glycan array binding signal (z-score),[9],5.4
same,glycan array binding signal (z-score),[10],-0.205
same,glycan array binding signal (z-score),[11],4.87
same,glycan array binding signal (z-score),[12],-0.115
same,glycan array binding signal (z-score),[13],-0.092
same,glycan array binding signal (z-score),[14],-0.088
same,glycan array binding signal (z-score),[15],-0.298
same,glycan array binding signal (z-score),[16],-0.165
same,glycan array binding signal (z-score),[17],-0.294
same,glycan array binding signal (z-score),[18],-0.159
same,glycan array binding signal (z-score),[19],-0.338
same,glycan array binding signal (z-score),[20],0.034
same,glycan array binding signal (z-score),[21],-0.278
same,glycan array binding signal (z-score),[22],-0.187
same,glycan array binding signal (z-score),[23],-0.179
same,glycan array binding signal (z-score),[24],0.078
same,glycan array binding signal (z-score),[25],-0.254
same,glycan array binding signal (z-score),[26],-0.196
same,glycan array binding signal (z-score),[27],-0.434
